Source: PubChem BioAssay
A number with no mark means an inactive call.

assay: optical density shifts of acrAB sulA E. coli – strain DRC41, OD650, 48 h, E. coli filamentation inducer project, primary screen (AID 1152); details: higher = more signal, called active from +8 up or from −8 down;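 note: E. coli MC1000 strain DRC41 lacking acrAB efflux pump and sulA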

| SMILES | z-score |
| --- | --- |
| CC[C@@H]1C=C(C(=O)O)[C@H](c2ccc(Br)cc2)N1S(=O)(=O)c1ccc(C)cc1 | -0.467 |
| O=C1c2ccccc2[C@](Cc2ccccc2I)(C(=O)NCCN2CCOCC2)[C@H](c2ccc(CO)cc2)N1Cc1ccccc1Cl | 0.065 |
| COC(=O)[C@@]1(Cc2ccc(OC)cc2)[C@H]2c3cc(C(=O)N4CCCC4)n(CCN4CNCC4=O)c3C[C@H]2CN1C(=O)c1ccccc1 | -0.82 |
| COC(=O)[C@@]1(Cc2ccc(OC)cc2)[C@@H]2C(=CC(=O)[C@H]2CC(=O)C(=O)N2CCCC2)CN1C(=O)c1ccccc1 | -0.97 |
| C=CCNC(=O)[C@@H]1[C@H]2C(=O)O[C@H](c3ccccc3)[C@H](c3ccccc3)N2[C@H](c2ccc(O)cc2)[C@@]12C(=O)N(C(=O)OCCOC)c1ccc(C#CCNC(N)=O)cc12 | 0.411 |
| Cc1ccc(S[C@]2(C(=O)NCCCN(C)C)CC(=O)N(Cc3cc(C(F)(F)F)cc(C(F)(F)F)c3)[C@@H]2c2ccc(CO)cc2)cc1 | -0.48 |
| COc1ccc([Si](C)(C)[C@H]2[C@H](CCO)O[C@@]3(C(=O)N(Cc4ccc(N(C=O)c5ccccc5)cc4)c4ccccc43)[C@@H]2C)cc1 | -0.208 |
| [N-]=[N+]=Nc1ccccc1[C@H]1OC(c2ccc(OCCCO)cc2)=N[C@@]1(CCS(=O)(=O)c1ccccc1)C(N)=O | 0.613 |
| NC(=O)NCC#Cc1ccc2c(c1)[C@]1(C(=O)N2)[C@H](c2ccccc2OCCO)N2[C@H](c3ccccc3)[C@H](c3ccccc3)OC(=O)[C@H]2[C@@H]1C(=O)Nc1nc2ccccc2s1 | 0.726 |
| CCCC=C(CCC)[C@@H](NC(=O)c1cccs1)c1ccc(C(F)(F)F)cc1 | -0.938 |
| CN(C)C(=O)[C@]1(Cc2ccccc2N=[N+]=[N-])N=C(c2ccc(OCCCO)cc2)O[C@@H]1c1ccccc1N=[N+]=[N-] | 1.02 |
| COC(=O)[C@@]1(Cc2ccc(OC)cc2)[C@H]2c3cc(C(=O)N(C)C)n(Cc4ccccn4)c3C[C@H]2CN1C(=O)c1ccccc1 | -1.76 |
| COC(=O)[C@@]1(Cc2ccc(F)cc2)[C@H]2c3cc(C(=O)N4CCCC4)n(CCCNc4ncc(C(F)(F)F)cc4Cl)c3C[C@H]2CN1C(=O)c1ccccc1 | -2.31 |
| O=C(CS)NCCCCCCNC(=O)[C@@H]1C[C@@H]2C(=O)NCC(=O)N2[C@@H]1c1cccc(OCCO)c1 | 0.74 |
| CCOC(=O)C[C@H]1[C@H](OC(=O)c2ccccc2-c2ccccc2)[C@@H](NC(=O)CC(C)C)c2cc(OCCCO)ccc2N1C(=O)Cc1ccc(OC)cc1 | -0.892 |
| COc1ccc([C@H]2OC[C@@H]3C[C@@H](Cc4ccccc4)C(=O)N32)cc1 | -0.783 |
| COc1ccc(CCNC(=O)[C@@]2(C)c3ccccc3C(=O)N(C(C)C)[C@H]2c2ccc(CO)cc2)cc1 | 0.312 |
| C=CCOC(=O)[C@@H]1[C@H]2C(=O)O[C@H](c3ccccc3)[C@H](c3ccccc3)N2[C@H](c2ccc(OCCOC(=O)[C@@H]3C[C@@H]4C(=O)NCC(=O)N4[C@@H]3c3ccc(O)cc3)cc2)[C@@]12C(=O)Nc1ccc(I)cc12 | 0.0692 |

| SMILES | z-score |
| --- | --- |
| O=C1C[C@@](C(=O)NCCN2CCOCC2)(c2ccc([N+](=O)[O-])cc2)[C@@H](c2ccc(CO)cc2)N1CC12CC3CC(CC(C3)C1)C2 | -3.18 |
| COCCOC(=O)N1C(=O)[C@@]2(c3cc(C#CCC(C(=O)OC)C(=O)OC)ccc31)[C@H](C(=O)Nc1nc3ccccc3s1)[C@H]1C(=O)O[C@H](c3ccccc3)[C@H](c3ccccc3)N1[C@@H]2c1ccccc1OCCO | 0.275 |
| COC(=O)[C@@]1(Cc2ccccc2)[C@H]2c3cc(C(=O)N(C)C)n(Cc4ccsc4Br)c3C[C@H]2CN1C(=O)c1ccccc1 | -0.775 |
| CC1CC/C=C\[C@H]2OC34C=CCN(C(C)(C)C)C(=O)[C@H]3N(CCO)C(=O)[C@@H]4C2C(=O)O1 (stereo partly specified) | 0.583 |
| C=C(CCCC)/C(=C/C[C@@H](OC(C)=O)c1ccc(OCCO)cc1)c1cnc2ccccc2c1 | 1.04 |
| CC(C)C(O)C1C=CC2C(=O)N(c3ccccc3)C(=O)C2N1Nc1ccc([N+](=O)[O-])cc1 (stereo unspecified) | -0.467 |
| C=C(COC)/C(=C/C[C@H](OC(C)=O)c1ccc(CO)o1)c1cc(C(=O)OC)ccc1OC | 0.506 |
| COC(=O)[C@@]1(Cc2ccc(OC)cc2)[C@H]2c3cc(C(=O)N(C)C)n(C)c3C[C@H]2CN1C(=O)c1ccccc1 | -2.89 |
| CCOC(=O)[C@H]1C/C=C/C[C@H](C(=O)OCC)C(=O)O[C@H]2[C@@H](OC)O[C@H](CO)[C@@H](OC(=O)c3c(OC)cccc3OC)[C@@H]2OC1=O | -0.664 |
| CC(C)NC(=O)[C@@]1(c2ccc([N+](=O)[O-])cc2)CC(=O)N(C2CCCCC2)[C@@H]1c1ccc(CO)cc1I | 1.36 |
| CN1C(=O)C2C=CC(C(O)c3ccc([N+](=O)[O-])cc3)N(N3CCCCC3)C2C1=O (stereo unspecified) | -1.74 |
| COCCOC(=O)N1C(=O)[C@@]2(c3cc(C#CCNC(N)=O)ccc31)[C@H](C(=O)N1CCN(c3ncccn3)CC1)[C@H]1C(=O)O[C@H](c3ccccc3)[C@H](c3ccccc3)N1[C@@H]2c1ccc(OCCO)cc1 | -0.492 |
| O=C1NC(=O)C2C1C=CC(C(O)c1cc(C(F)(F)F)cc(C(F)(F)F)c1)N2Nc1ccccn1 (stereo unspecified) | -1.87 |
| COCCOC(=O)N1C(=O)[C@@]2(c3ccccc31)[C@H](C(=O)N1CCc3cc(OC)c(OC)cc3C1)[C@H]1C(=O)O[C@H](c3ccccc3)[C@H](c3ccccc3)N1[C@@H]2c1ccc(OCCO)cc1 | 1.12 |
| COC(=O)C(CC#Cc1ccc2c(c1)[C@]1(C(=O)N2)[C@H](C(=O)Nc2nc3ccccc3s2)[C@H]2C(=O)O[C@H](c3ccccc3)[C@H](c3ccccc3)N2[C@@H]1c1ccccc1OCCO)C(=O)OC | -0.839 |
| CN1C(=O)C2C=CC(C(O)c3ccccc3)N(N(c3ccccc3)c3ccccc3)C2C1=O (stereo unspecified) | -0.84 |
| COC(=O)[C@@]1(CCS(=O)(=O)c2ccccc2)N=C(c2ccc(OCCCO)cc2)O[C@H]1c1ccccc1CN=[N+]=[N-] | -0.146 |
| COC(=O)[C@H](Cc1ccccc1)N1CC2=C[C@@H](C3CC3)n3c(=O)n(C)c(=O)n3[C@H]2[C@@H]1[C@@H](O)Cc1ccccc1 | -1.32 |
